This note sets out measurements from PubChem BioAssay AID652025 (National Center for Advancing Translational Sciences (NCATS), 2013).

Several values for one entry are separate records, joined by “and”; a condition that tells them apart may be missing. Equal values may be shown once. About 240 (0.067%) of roughly 360,000 compounds were called active. Only a selection was taken, and actives are over-represented in it overall. A number with no mark means an inactive call. Cut-off read from the data, not from the text of the source: active = activation above about 50%; inconclusive = mostly about 30% to 49%; inactive = weaker than that.

This experiment in a line: qHTS of IL-2 Activators. Note: 0% is about no effect. The conditions noted are these: IL-2 activation reporter assay, cell-based qHTS; active compounds read high; in transgenic mouse T cells; stimulated with anti-CD3/CD4/CD28 beads. The text has this:
The adaptive immune response against any infectious agent begins with the activation of an antigen specific T cell. This relatively rare and inert ("naive") T cell undergoes a massive proliferative expansion and differentiation process to generate sufficient number of potent pathogen-specific effector T cells. The effector T cells fight the infection by making cytokines and helping other cells to become fully armed as well. If any naive T cell has antigen receptors (TCRs) that can be activated by self peptides, then a variety of regulatory mechanisms kick in to prevent this cell from performing to its full potential. These processes collectively constitute the phenomenon of immunological tolerance and their failure leads to autoimmunity. One arm of tolerance involves generation of biochemical negative feedback downstream of the TCR (tuning). This is especially relevant to self antigens present in the body over long periods of time (chronic), which form the bulk of our proteome. The negative feedback serves to tune the TCR signaling, such that the ambient antigenic stimulation is nullified intracellularly. Unfortunately, this critical machinery serves as a target for chronic viral, bacterial and parasitic infections (as well as tumors), which can evade a robust immune response, simply by allowing T cells to tune down their signaling to pathogen or malignancy derived antigens. As such, disrupting the tuning in such cases would allow the tolerant T cell to function again and deliver a robust effector response.
If a therapeutic can restore responsiveness to the tuned down T cell, even for a short time, they could combat the pathogen without any additional immunization. To that end, we have developed a sensitive HTS T cell based assay based on IL-2. This assay will be screened against the Molecular Libraries Small Molecule Repository (MLSMR) to find small molecules that could elicit this response.
NIH Chemical Genomics Center [NCGC]
NIH Molecular Libraries Probe Centers Network [MLPCN]
Assay Submitter (PI): Ron Schwartz, NIAID
4 microL (750 cells/well) of unstimulated transgenic mouse T cells (columns 1-3,5-48) are dispensed into Aurora LoBase, black clear-bottom 1536-well assay plates; column 4 receives an identical concentration of transgenic memory T cells as a non-tolerant control. Compounds are then transferred via Kalypsys pin tool equipped with 1536-pin array (10 nL slotted pins, V&P Scientific, San Diego, CA). Following addition of compound and a 60 minute incubation, 1 microL of bead stimulation solution ((0.04 micron Fluospheres (Life technologies, CA) coated with 10ug/ml each anti-CD3 and anti-CD4 (clones 2C11 and GK1.5, BD Biosciences, CA) and mixed with 1ug/ml anti-CD28 (clone PV-1, BD biosciences, CA)). columns 2-48) is added to stimulate the IL-2 response pathway; media is instead added to column 1 as an unstimulated control, while PMA/ionomycin (Sigma Aldrich, MO) is added to column 3 as a control for IL-2 tolerance bypass. The plates are then incubated at 37 degrees C for 18 hours. EGFP and DsRed signal are then detected using an Acumen eX3 Explorer fluorescent plate cytometer. All cells are dispensed in cell media containing EHAA (Quality Biologicals, MD), RPMI (Quality Biologicals, MD), Glutamine (Life Technologies, CA), Penicillin/Streptomycin (Quality Biologicals, MD), 2-ME (Sigma Aldrich, MO) and 10% FBS (Gemini Bioproducts, CA) .
A general note: Quantitative high-throughput screening tests each substance at several concentrations.
With `O=C(NCc1cccnc1)c1cc(C2CCCCN2C(=O)CCc2ccccc2)on1` (stereo not drawn), the activation was -0.0033%. The value for `COc1ccccc1N(CC(=O)Nc1ccccc1C(=O)N1CCCC1)S(C)(=O)=O` was -1.54%; that for `O=C(NCCCNC(=O)NC1CCCCC1)NC1CCCCC1` was 2.89%. With `COc1ccc(N2CCN(CCNC(=O)CCN3C(=O)COc4ccccc43)CC2)cc1` the figure was -1.26%; with `Cc1cccc(NC(=S)N2CCCC(c3nc4ccccc4[nH]3)C2)c1` (stereo not drawn), -0.267%. In the case of `CC1=NN(C(C)C)C(=O)C1`, the activation is -0.959%. Regarding `Cc1ccc(-c2c[n+](=O)c3c(n2[O-])CCC3)cc1`, the activation was 1.34%. The value for `CSCC[C@H](NC(=O)N1CCn2c1nc1ccccc12)C(=O)NCc1ccc2c(c1)OCO2` was -1.15%.

Turning to `O=S(=O)(NCc1ccccc1Br)c1ccccc1Br`, the activation was 0.131%.

For the compound `CCCNC(=O)C1(C)CCN(Cc2csc(-c3ccc(Cl)cc3)n2)C1` (stereo not drawn), the activation is -0.168%.

`CCOc1ccc(NC(=O)CN(C)CC(=O)Nc2cccc(Cl)c2C)cc1OCC`: the activation was -1.33%. With `COc1ccc(COC[C@H](CC(C)C)N2CCN(C(=O)c3cccc(C(F)(F)F)c3)CCC2=O)cc1` the figure was -1.15%. As to `Cc1ccc(NC(=O)CSc2nc(=O)n(CCN(C)C)c3c2CCCC3)c(C)c1`, the activation is 0.222%. With `CC1=C(C(=O)OC2CCCCC2)C(c2ccccc2F)NC(=O)N1` (stereo not drawn) the figure was -8.28%; with `CC(C)(C)NC(=O)CN1CCC(NC(=O)C23CC4CC(CC(C4)C2)C3)CC1`, -0.682%. Regarding `CC(=O)c1cccc(NC(=O)C2CCCN(S(=O)(=O)c3cccc4nonc34)C2)c1` (stereo not drawn), the activation is 2.63%. With `COc1ccccc1CNC(=O)C1CCCN(S(=O)(=O)c2cccc3cccnc23)C1` (stereo not drawn) the figure was -1.32%; with `CC1=C(C(=O)N2CCOCC2)CC(CC(=O)NCCN2CCOCC2)C(=O)N1CCC1=CCCCC1` (stereo not drawn), 2.16%; with `CC1CN(C(=S)Nc2cccc(F)c2)CC(C)O1` (stereo not drawn), 0.508%. Regarding `C[C@]12C=CC(=O)C=C1CC[C@@H]1[C@@H]2C(=O)C[C@@]2(C)[C@H]1CC[C@]2(O)C(=O)CO`, the activation is 0.342% and -0.368%. The value for `CCCc1nc(SCC(=O)Nc2ccc(S(=O)(=O)N(C)C)cc2)c2ccccc2n1` was -0.583%; that for `C/C(=N\NC(=O)c1ccc(CSc2nc(C)cc(C)n2)cc1)C1CCCCC1` was -0.149%. The value for `O=C(CSc1nc(Nc2ccccc2)nc(N2CCOCC2)n1)Nc1cc(Cl)ccc1O` was -3.68%; that for `CCOc1ccc(Nc2nc(Cc3nnc(SCC(=O)c4ccc(C)cc4)o3)cs2)cc1` was -0.186%; that for `C[C@H]1COc2cc(N3CCSCC3)ccc2S(=O)(=O)N1` was 0.723%. With `CC(=O)CSc1nnc(CSc2ncccn2)n1C1CCCCC1` the figure was 4.89%. Regarding `Cc1ccccc1OC(=O)Cn1c(C(F)(F)F)nc2ccccc21`, the activation was 0.516%. For the compound `Cc1ccc(C(CC(=O)O)NC(=O)c2ccc(S(=O)(=O)N3CCCC3)cc2)cc1` (stereo not drawn), the activation was 0.29%. In the case of `O=C(Cc1nc2ccccc2[nH]c1=O)c1ccc(Cl)cc1`, the activation was 60.1% (active).

With `O=S(=O)(Nc1nccs1)c1ccc2c(c1)OCCO2`, the activation is -0.72%. As for `O=C1C[C@@H]2c3c(cccc3CN1Cc1ccccc1)C[C@@H](O)[C@H]2O`, the activation is 0.126%.

Regarding `O=C(CSc1ccsc1[N+](=O)[O-])N1CCCCC1`, the activation was -0.638%. As to `Nc1nc(-c2sc3nc4c(cc3c2N)CCCC4)nc(N2CCOCC2)n1`, the activation is -1.7%. On to `O=c1c(-c2ccc(Cl)cc2)[n+]([O-])c2ccccc2n1OCc1nc2ccccc2[nH]1`, for which the activation was -0.455%. Turning to `Cn1cccc1Cc1nnc(SCC(=O)NCCc2ccccc2)n1-c1ccc(F)cc1`, the activation was -0.845%.

Turning to `CCCC1NC(=O)NC(C)=C1C(=O)OCC` (stereo not drawn), the activation was -3.34%. With `Cc1cccc(N=Nc2c(O)[nH]c3ccc(F)cc23)c1` the figure was 137% (active).

As to `O=C(CS(=O)(=O)c1ccc(C(F)(F)F)cn1)NNC(=O)c1ccccc1`, the activation was 0.398%. The value for `CCN(CC)c1ccc(NC(=O)C2CCC(CNc3c(N4CCCC4)c(=O)c3=O)CC2)c(C)c1` (stereo not drawn) was -0.247%.

On to `O=C(NNc1ccccc1Cl)C(O)(c1cccc(C(F)(F)F)c1)c1cccc(C(F)(F)F)c1`, for which the activation was -0.487%.

For the compound `C=CCN1C2CCCC1CC(NC(=S)Nc1cccc(OC)c1)C2` (stereo not drawn), the activation is -0.0533%. The value for `CN1CCN(C2Cc3ccc(Cl)cc3Sc3ccc(F)cc32)CC1` (stereo not drawn) was -2.1%; that for `Cc1cc(Cl)ccc1OCc1nc(-c2ccncc2)no1` was -0.482%.

For the compound `CCOCCCN(C)C1CCN(C(=O)c2oc3ccccc3c2NC(=O)Cc2cccc([N+](=O)[O-])c2)CC1`, the activation was -1.43%. The value for `C=CCOC(=O)C1=C[C@H](c2ccc(Br)cc2)C[C@H](OCCCCO)O1` was 0.356%.

As for `COC(C[C@@H]1O[C@@H]1C(=O)[C@@H](C)OCc1ccccc1)OC`, the activation is 0.368%.

Regarding `Cc1cc(Br)ccc1SCC(=O)OCC(=O)NCc1ccc2c(c1)OCO2`, the activation is -3.89%. The value for `O=C(NCc1ccccc1Cl)c1csc([C@@H]2O[C@H](CO)[C@@H](O)[C@H]2O)n1` was 0.0054%; that for `CC1=C(C(N)=O)C(c2ccc3c(c2)OCO3)n2nc(-c3cccc(C)c3)nc2N1` (stereo not drawn) was -0.667%. With `CCNc1c(NS(=O)(=O)c2ccc(C3CCCCC3)cc2)c(=O)oc2ccccc12` the figure was -0.121%; with `COc1ccc(/C=C/CN2CCN(Cc3ccc(C)cc3)C(CCO)C2)cc1` (stereo not drawn), 0.996%; with `CCOc1ccc(-n2c(SC(C)C(=O)OC)nc3c(c2=O)SCC3)cc1` (stereo not drawn), -0.633%. The value for `Cc1cccc2[nH]c(CN(C)C(=O)C3CCC(=O)N(CCc4ccccc4)C3)nc12` (stereo not drawn) was -4.62%; that for `CC(C)(C)OC(=O)Nc1ccc([C@@H](NC(=O)OC(C)(C)C)C(=O)OC(C)(C)C)cc1` was 1.22%. On to `O=C(Oc1ccc(Br)cc1C(=S)N1CCOCC1)c1cccc([N+](=O)[O-])c1`, for which the activation was 0.801%. Take `COc1ccc(N2CCN(C(=O)CCSCc3ccccc3F)CC2)cc1`: the activation is 1.14%. The value for `O=S1(=O)C=C(SCCN2CCCC2)c2ccccc21` was 5.28%; that for `CN(c1ccccc1)c1nc(N)c([N+](=O)[O-])c(NCc2ccco2)n1` was 2.01%.
